# Source: PMC7862700, “An all-to-all approach to the identification of sequence-specific readers for epigenetic DNA modifications on cytosine”
# Legend:
# Experiment in all cases: DAPPL (digital affinity profiling via proximity ligation, sequencing); 10 mM Tris-HCl pH 7.5, 50 mM NaCl, 1 mM DTT, 4% glycerol, room temperature, 30 min; GST-TFs on glutathione beads, 16-mer random dsDNA library, 0.1% formaldehyde crosslink after washing; high values mean tight binding
# FEV = molecular target: T1, FEV (Homo sapiens, UniProt Q99581 1-238); conditions: protein: recombinant; tags: N-terminal GST; dsDNA, one strand shown
# T1 sequence: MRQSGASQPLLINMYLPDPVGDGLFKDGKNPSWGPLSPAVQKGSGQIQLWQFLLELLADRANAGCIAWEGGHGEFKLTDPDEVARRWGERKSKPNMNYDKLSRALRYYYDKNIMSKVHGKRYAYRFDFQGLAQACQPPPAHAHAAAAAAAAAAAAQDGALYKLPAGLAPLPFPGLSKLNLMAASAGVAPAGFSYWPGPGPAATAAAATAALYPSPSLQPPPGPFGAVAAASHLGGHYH
# How it was run: (§1)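 Yeast served to express human transcription factors as GST fusions, which were then captured on glutathione beads and labelled with DNA barcodes. Pooled with a tag-only sample, they were incubated with 200 nmole of a 16-mer random double-stranded DNA library for 30 min at room temperature in Tris/NaCl/DTT/glycerol buffer, washed, crosslinked with 0.1% formaldehyde, ligated by proximity, amplified by PCR and sequenced. Dividing each hexamer's read frequency for a factor by its frequency for the tag-only sample gives the binding signal.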
# ETV5 = ETV5 (Homo sapiens, UniProt P41161 1-510); conditions: protein: recombinant; tags: N-terminal GST; dsDNA, one strand shown
# Chain of ETV5 (P41161 whole entry): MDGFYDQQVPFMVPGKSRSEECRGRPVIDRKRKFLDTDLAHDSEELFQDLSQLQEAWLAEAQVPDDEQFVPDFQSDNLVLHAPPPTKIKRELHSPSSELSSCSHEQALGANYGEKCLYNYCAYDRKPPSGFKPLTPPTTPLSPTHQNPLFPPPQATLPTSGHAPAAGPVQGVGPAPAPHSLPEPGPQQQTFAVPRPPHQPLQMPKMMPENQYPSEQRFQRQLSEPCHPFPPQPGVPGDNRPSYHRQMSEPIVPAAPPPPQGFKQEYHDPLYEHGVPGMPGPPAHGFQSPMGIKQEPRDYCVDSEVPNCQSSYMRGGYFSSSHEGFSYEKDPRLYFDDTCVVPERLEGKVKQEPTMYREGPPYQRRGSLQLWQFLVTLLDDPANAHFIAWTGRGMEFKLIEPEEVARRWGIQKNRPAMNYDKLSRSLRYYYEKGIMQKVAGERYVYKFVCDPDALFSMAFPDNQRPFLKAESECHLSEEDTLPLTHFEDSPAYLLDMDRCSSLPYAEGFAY
# How it was run: as §1
# HSF1 = HSF1 (Homo sapiens, UniProt Q00613 1-529); conditions: protein: recombinant; tags: N-terminal GST; chain copies: 3; dsDNA, one strand shown
# Chain of HSF1 (Q00613 whole entry): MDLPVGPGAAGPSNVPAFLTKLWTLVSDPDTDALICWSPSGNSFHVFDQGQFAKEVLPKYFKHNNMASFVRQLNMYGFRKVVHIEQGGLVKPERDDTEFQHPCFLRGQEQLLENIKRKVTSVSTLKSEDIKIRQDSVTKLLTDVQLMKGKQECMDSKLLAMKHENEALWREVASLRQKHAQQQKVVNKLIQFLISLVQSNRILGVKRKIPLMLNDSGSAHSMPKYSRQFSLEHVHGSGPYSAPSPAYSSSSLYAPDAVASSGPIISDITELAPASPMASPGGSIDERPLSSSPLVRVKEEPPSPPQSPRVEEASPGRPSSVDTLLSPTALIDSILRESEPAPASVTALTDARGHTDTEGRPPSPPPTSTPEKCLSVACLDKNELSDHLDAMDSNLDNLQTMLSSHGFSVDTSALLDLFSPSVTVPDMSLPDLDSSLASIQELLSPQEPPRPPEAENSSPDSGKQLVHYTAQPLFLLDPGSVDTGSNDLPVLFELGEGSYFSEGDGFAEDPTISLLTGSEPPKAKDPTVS
# How it was run: as §1
# SPIC = molecular target: T2, SPIC (Homo sapiens, UniProt Q8N5J4 1-248); conditions: protein: recombinant; tags: N-terminal GST; dsDNA, one strand shown
# T2 sequence: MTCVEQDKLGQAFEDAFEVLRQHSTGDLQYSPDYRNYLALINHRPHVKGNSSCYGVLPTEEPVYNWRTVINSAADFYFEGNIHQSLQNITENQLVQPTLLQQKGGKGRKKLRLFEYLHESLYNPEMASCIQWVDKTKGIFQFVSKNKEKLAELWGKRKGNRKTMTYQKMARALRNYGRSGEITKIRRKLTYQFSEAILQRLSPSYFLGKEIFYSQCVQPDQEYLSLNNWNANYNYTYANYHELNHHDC
# How it was run: as §1
# ELF4 = ELF4 (Homo sapiens, UniProt Q99607 1-663); conditions: protein: recombinant; tags: N-terminal GST; dsDNA, one strand shown
# Chain of ELF4 (Q99607 whole entry): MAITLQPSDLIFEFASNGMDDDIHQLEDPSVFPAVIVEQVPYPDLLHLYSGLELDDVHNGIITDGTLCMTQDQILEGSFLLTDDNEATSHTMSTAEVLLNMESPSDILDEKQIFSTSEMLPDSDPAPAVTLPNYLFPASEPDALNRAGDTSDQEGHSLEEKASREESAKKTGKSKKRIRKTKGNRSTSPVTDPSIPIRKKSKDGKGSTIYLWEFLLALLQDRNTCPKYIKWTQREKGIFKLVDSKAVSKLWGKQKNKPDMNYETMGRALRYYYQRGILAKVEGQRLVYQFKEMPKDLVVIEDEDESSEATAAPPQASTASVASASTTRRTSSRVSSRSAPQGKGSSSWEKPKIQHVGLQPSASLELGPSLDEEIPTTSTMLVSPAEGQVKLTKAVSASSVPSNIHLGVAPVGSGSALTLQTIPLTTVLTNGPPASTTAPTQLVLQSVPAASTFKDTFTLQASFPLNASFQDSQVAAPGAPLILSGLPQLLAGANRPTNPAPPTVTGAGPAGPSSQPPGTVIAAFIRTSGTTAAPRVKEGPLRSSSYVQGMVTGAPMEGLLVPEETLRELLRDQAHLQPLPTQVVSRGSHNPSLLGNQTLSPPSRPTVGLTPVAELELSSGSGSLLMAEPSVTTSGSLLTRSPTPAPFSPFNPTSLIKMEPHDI
# How it was run: as §1
# ELK4 = molecular target: T3, ELK4 (Homo sapiens, UniProt P28324-2 1-405); conditions: protein: recombinant; tags: N-terminal GST; dsDNA, one strand shown
# T3 sequence: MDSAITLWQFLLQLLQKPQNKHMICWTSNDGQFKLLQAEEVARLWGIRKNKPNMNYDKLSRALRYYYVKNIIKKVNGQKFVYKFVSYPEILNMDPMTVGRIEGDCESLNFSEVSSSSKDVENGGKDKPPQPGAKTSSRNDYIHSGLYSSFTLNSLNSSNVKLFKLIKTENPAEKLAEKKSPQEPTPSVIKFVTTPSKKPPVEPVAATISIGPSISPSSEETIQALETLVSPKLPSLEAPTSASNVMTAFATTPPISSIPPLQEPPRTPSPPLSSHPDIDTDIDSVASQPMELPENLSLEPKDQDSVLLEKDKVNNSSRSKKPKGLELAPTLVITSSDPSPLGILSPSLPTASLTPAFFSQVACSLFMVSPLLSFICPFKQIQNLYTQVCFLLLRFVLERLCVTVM
# How it was run: as §1
# ETV2 = molecular target: T4, ETV2 (Homo sapiens, UniProt O00321 1-342); conditions: protein: recombinant; tags: N-terminal GST; dsDNA, one strand shown
# T4 sequence: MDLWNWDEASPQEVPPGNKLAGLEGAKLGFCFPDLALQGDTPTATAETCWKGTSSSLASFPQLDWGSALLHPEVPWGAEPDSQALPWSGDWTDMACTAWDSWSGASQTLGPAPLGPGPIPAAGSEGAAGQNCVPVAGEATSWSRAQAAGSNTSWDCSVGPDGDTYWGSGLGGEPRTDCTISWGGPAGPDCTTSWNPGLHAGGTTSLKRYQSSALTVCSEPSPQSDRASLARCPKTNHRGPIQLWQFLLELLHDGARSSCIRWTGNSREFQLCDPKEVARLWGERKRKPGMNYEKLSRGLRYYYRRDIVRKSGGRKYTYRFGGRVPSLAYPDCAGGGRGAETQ
# How it was run: as §1
# ELF3 = molecular target: T5, ELF3 (Homo sapiens, UniProt P78545 1-371); conditions: protein: recombinant; tags: N-terminal GST; dsDNA, one strand shown
# T5 sequence: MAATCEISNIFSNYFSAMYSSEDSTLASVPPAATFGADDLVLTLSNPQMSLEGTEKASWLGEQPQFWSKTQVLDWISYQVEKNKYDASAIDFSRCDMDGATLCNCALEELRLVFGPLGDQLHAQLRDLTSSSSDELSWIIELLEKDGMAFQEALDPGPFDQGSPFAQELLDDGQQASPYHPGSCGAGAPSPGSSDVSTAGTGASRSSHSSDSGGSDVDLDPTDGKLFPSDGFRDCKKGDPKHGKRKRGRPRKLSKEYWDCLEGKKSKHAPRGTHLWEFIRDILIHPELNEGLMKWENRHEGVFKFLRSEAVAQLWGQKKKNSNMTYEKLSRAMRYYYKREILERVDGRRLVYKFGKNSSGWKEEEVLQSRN
# How it was run: as §1
# ETV1 = ETV1 (Homo sapiens, UniProt P50549 1-477); conditions: protein: recombinant; tags: N-terminal GST; dsDNA, one strand shown
# Chain of ETV1 (P50549 whole entry): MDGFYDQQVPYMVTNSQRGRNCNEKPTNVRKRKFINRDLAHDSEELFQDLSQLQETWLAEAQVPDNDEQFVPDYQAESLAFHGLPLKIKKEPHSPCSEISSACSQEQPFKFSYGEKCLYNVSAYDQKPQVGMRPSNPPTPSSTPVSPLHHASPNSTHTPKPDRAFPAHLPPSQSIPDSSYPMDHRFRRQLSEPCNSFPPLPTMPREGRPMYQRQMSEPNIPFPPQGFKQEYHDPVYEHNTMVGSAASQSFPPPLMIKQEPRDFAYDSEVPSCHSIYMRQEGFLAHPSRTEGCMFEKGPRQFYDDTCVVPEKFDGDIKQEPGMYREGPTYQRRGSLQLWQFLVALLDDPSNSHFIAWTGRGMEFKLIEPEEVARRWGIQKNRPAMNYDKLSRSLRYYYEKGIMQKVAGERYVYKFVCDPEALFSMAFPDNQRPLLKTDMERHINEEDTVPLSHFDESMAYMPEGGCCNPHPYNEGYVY
# How it was run: as §1
# ERF = molecular target: T6, ERF (Homo sapiens, UniProt P50548 1-548); conditions: protein: recombinant; tags: N-terminal GST; dsDNA, one strand shown
# T6 sequence: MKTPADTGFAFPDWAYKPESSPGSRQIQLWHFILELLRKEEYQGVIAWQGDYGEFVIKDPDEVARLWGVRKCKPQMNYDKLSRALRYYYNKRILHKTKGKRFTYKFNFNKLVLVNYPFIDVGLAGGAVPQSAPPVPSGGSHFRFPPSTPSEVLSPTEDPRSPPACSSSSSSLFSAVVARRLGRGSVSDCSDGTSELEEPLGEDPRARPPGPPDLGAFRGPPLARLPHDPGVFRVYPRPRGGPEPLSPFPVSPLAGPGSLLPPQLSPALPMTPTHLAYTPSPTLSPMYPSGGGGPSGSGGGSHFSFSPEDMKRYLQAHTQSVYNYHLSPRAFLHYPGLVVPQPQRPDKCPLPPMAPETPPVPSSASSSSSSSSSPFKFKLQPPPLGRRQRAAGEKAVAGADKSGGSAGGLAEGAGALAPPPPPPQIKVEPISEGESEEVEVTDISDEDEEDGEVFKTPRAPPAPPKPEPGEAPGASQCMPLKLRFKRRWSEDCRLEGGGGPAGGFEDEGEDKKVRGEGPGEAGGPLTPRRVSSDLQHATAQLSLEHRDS
# How it was run: as §1
# ETS2 = molecular target: T7, ETS2 (Homo sapiens, UniProt P15036 1-469); conditions: protein: recombinant; tags: N-terminal GST; dsDNA, one strand shown
# T7 sequence: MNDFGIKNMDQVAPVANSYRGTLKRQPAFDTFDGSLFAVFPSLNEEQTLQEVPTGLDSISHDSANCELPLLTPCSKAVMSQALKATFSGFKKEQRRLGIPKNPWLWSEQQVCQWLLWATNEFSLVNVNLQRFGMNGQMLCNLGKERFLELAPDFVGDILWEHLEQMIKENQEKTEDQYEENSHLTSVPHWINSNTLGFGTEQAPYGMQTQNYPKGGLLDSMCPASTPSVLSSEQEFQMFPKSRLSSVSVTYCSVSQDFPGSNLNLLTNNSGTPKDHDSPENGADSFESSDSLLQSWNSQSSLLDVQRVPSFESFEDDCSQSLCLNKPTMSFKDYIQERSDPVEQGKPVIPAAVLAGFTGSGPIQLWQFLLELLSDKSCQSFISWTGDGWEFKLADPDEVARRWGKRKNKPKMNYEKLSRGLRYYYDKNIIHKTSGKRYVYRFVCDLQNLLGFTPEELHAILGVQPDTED
# How it was run: as §1
# SPDEF = molecular target: T8, SPDEF (Homo sapiens, UniProt O95238 1-335); conditions: protein: recombinant; tags: N-terminal GST; dsDNA, one strand shown
# T8 sequence: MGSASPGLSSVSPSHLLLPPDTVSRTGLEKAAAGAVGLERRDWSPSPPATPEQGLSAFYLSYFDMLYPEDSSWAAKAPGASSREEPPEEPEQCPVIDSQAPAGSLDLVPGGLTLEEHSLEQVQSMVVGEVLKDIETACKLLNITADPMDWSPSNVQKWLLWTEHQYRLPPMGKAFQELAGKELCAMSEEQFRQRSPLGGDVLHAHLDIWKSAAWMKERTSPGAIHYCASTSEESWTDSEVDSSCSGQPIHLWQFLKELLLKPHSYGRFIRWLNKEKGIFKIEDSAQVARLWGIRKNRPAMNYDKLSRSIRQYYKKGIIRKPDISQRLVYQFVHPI
# How it was run: as §1
# ETV7 = molecular target: T9, ETV7 (Homo sapiens, UniProt Q9Y603 1-341); conditions: protein: recombinant; tags: N-terminal GST; dsDNA, one strand shown
# T9 sequence: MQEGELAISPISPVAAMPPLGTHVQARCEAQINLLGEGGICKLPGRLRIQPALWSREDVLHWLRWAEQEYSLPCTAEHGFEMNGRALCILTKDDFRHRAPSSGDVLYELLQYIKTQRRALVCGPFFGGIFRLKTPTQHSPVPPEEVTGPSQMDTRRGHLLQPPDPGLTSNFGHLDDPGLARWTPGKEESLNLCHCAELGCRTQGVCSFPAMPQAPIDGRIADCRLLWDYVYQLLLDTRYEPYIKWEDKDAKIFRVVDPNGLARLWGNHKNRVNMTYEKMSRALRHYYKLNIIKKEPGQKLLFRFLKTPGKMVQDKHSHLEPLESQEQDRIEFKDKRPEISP
# How it was run: as §1
# ELF5 = molecular target: T10, ELF5 (Homo sapiens, UniProt Q9UKW6-2 1-255); conditions: protein: recombinant; tags: N-terminal GST; dsDNA, one strand shown
# T10 sequence: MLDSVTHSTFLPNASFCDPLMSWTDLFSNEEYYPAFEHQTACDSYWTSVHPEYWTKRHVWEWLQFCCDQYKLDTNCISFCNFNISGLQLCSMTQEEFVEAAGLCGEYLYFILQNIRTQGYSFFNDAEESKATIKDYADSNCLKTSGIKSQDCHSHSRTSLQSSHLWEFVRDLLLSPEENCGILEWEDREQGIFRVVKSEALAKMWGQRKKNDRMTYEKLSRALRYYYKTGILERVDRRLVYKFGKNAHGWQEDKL
# How it was run: as §1
# ETV3 = molecular target: T11, ETV3 (Homo sapiens, UniProt P41162-2 1-143); conditions: protein: recombinant; tags: N-terminal GST; dsDNA, one strand shown
# T11 sequence: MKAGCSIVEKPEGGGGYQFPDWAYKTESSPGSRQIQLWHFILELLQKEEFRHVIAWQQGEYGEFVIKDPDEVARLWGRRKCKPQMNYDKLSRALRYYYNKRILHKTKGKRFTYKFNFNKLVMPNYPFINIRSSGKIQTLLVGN
# How it was run: as §1
# ETV6 = ETV6 (Homo sapiens, UniProt P41212 1-452); conditions: protein: recombinant; tags: N-terminal GST; dsDNA, one strand shown
# Chain of ETV6 (P41212 whole entry): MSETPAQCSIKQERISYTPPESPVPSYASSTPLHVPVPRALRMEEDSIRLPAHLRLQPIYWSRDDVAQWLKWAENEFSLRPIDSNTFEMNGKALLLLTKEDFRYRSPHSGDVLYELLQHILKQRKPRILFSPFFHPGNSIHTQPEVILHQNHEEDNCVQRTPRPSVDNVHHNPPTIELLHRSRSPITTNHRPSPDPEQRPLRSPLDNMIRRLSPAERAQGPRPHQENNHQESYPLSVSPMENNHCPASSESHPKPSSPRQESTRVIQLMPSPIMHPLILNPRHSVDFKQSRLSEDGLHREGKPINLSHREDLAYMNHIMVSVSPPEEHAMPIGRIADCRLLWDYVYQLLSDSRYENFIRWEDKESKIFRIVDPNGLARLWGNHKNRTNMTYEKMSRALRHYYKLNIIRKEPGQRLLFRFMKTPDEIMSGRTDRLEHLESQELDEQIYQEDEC
# How it was run: as §1
sequence,measurement,setting,value
TCGTAC,binding signal,FEV,"1.13 fold enrichment (6-mer frequency, TF over GST control)"
same,binding signal,ETV5,"1.13 fold enrichment (6-mer frequency, TF over GST control)"
same,binding signal,HSF1,"1.06 fold enrichment (6-mer frequency, TF over GST control)"
same,binding signal,SPIC,"1.09 fold enrichment (6-mer frequency, TF over GST control)"
same,binding signal,ELF4,"1.14 fold enrichment (6-mer frequency, TF over GST control)"
same,binding signal,ELK4,"1.03 fold enrichment (6-mer frequency, TF over GST control)"
same,binding signal,ETV2,"1.22 fold enrichment (6-mer frequency, TF over GST control)"
same,binding signal,ELF3,"1.22 fold enrichment (6-mer frequency, TF over GST control)"
same,binding signal,ETV1,"1.18 fold enrichment (6-mer frequency, TF over GST control)"
same,binding signal,ERF,"1.01 fold enrichment (6-mer frequency, TF over GST control)"
same,binding signal,ETS2,"1.07 fold enrichment (6-mer frequency, TF over GST control)"
same,binding signal,SPDEF,"1.06 fold enrichment (6-mer frequency, TF over GST control)"
same,binding signal,ETV7,"1.15 fold enrichment (6-mer frequency, TF over GST control)"
same,binding signal,ELF5,"1.02 fold enrichment (6-mer frequency, TF over GST control)"
same,binding signal,ETV3,"1.02 fold enrichment (6-mer frequency, TF over GST control)"
same,binding signal,ETV6,"1.08 fold enrichment (6-mer frequency, TF over GST control)"
